# Screening results (PubChem)
# OPRM1-OPRD1 ag: agonists of OPRM1-OPRD1 heterodimerization, primary screen, cell-based, luminescence; Mu-type opioid receptor (Homo sapiens) + Delta-type opioid receptor (Homo sapiens), …; cells; activation, % at 9.3 µM; 340,000 tested, 0.3% active;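 note: 0% = vehicle-treated cells and 100% = reference agonist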
# Target sequence (P35372 whole entry, looked up): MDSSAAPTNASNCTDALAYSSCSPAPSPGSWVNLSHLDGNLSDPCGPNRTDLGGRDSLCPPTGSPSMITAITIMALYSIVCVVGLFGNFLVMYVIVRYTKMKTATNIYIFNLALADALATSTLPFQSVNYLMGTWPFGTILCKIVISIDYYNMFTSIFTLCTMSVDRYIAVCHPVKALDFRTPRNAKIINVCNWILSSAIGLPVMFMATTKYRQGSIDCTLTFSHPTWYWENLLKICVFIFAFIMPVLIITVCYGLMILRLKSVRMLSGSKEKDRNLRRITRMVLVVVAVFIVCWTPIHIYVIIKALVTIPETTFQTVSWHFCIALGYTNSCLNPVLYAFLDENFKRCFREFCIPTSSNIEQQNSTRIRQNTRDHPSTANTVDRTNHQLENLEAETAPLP
# Target sequence (P41143 whole entry, looked up): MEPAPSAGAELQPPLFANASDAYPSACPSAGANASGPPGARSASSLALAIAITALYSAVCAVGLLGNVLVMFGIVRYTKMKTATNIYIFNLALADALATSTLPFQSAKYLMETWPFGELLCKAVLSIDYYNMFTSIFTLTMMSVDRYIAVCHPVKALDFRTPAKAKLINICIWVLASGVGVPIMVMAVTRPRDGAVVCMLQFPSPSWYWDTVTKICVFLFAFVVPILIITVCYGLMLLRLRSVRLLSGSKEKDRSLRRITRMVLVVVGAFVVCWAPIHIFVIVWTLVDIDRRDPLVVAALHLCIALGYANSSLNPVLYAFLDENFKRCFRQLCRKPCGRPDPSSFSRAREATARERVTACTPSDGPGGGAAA
# HTR5A ag ctr: HTR5A agonists in luminescence cell assay, primary screen, counter-screen for OPRM1-OPRD1 heterodimer agonist project, full-deck HTS | AID 504692, 2011 | cell-based | activation, % at 9.3 µM | 340,000 tested, 0.61% active | 5-hydroxytryptamine receptor 5A (Homo sapiens), P47898; in the data active = activation mostly above about 9.5%, no sharp cut-off; inactive = mostly below about 7.6%;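 note: 0% = cells with vehicle only and 100% = reference agonist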
# HTR5A inv ag: HTR5A inverse agonists in luminescence cell assay, primary screen, counter-screen for OPRM1-OPRD1 heterodimer inverse agonist project, full-deck HTS. inhibition, % at 9.3 µM. AID 504634, 2011. HTR5A cell line, inverse agonism. 340,000 tested, 0.083% active. 5-hydroxytryptamine receptor 5A (Homo sapiens), P47898; in the data active = inhibition mostly above about 23%, no sharp cut-off; inactive = mostly below about 18%;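 note: 0% = cells with DMSO and 100% = no-cell wells with DMSO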
# OPRM1-OPRD1 inv: inverse agonists of MOR-DOR heterodimerization, primary screen, cell-based, luminescence. Mu-type opioid receptor (Homo sapiens) + Delta-type opioid receptor (Homo sapiens), …. cell-based MOR-DOR heterodimer luminescence, inverse agonism. inhibition, % at 9.3 µM. 340,000 tested, 0.21% active. AID 504357, 2011; in the data active = inhibition above about 22%, passing the limit was not always enough;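 note: 0% = cells with DMSO and 100% = wells without cells with DMSO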
# MOR-DOR ag conf: agonists of MOR-DOR heterodimerization, confirmation, cell-based, luminescence. shares compounds with OPRM1-OPRD1 ag. cells, luminescence complementation. activation, % at 9.3 µM. 830 tested, 45% active;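 note: 0% = vehicle-treated cells and 100% = reference agonist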
# HTR5A ag ctr2: HTR5A agonists in cells, counter-screen for OPRM1-OPRD1 heterodimer agonist project, cell-based, luminescence | shares compounds with OPRM1-OPRD1 ag | HTR5A agonist counterscreen | activation, % at 9.3 µM | 830 tested, 8% active | AID 504905, 2011; in the data active = activation above about 17%;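 note: 0% = vehicle-treated cells and 100% = reference agonist response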
# The depositor's hits bear a star; i = inactive; x = no result shown. Hits are enriched below; roughly 1.1% of the tested compounds scored in any of these assays. Cut-off read from the data, not from the text of the source, unless noted: active = activation above about 18%; inactive = the rest.
SMILES,OPRM1-OPRD1 ag,HTR5A ag ctr,HTR5A inv ag,OPRM1-OPRD1 inv,MOR-DOR ag conf,HTR5A ag ctr2
Nn1c(-c2ccccc2Cl)nnc1-c1ccccc1Cl,18*,3,-10,-98,0,5
CN(C)C(CNC(=O)c1cc2ccccc2oc1=O)c1ccccc1 (stereo not drawn),31*,2,-2,-255,133*,-3
CCn1c(=O)cc(OCC(=O)Nc2cc(C)ccn2)c2ccccc21,0,1,-6,1,x,x
Cc1cc(C)c(NC(=S)N(CCN(C)C)C(C)c2cccnc2)c(C)c1 (stereo not drawn),-3,1,-20,14,x,x
Cc1ccc(NC(=O)CNC(=O)c2sc3ccccc3c2Cl)nc1,26*,2,-4,-135,0,-1
CC(=O)Nc1ccc(CN2CCCC(CO)(Cc3ccccc3C)C2)cc1 (stereo not drawn),49*,0,-1,-225,13,-1
C/C(=N\NC(=O)c1cc(C)nc2ccccc12)c1ccccn1,-7,-1,2,26,x,x
COC(=O)CCC(=O)N1CCCC(CNS(=O)(=O)c2ccc(OC)cc2)C1 (stereo not drawn),-1,4,16,4,x,x
Cc1ccc(COn2c(-c3ccc(Cl)cc3Cl)nc3ncccc32)cc1,77*,1,-4,-433,1,35*
O=S(=O)(c1c(Cl)cc(Br)cc1Cl)N1CCN(C(=S)NC2CC2)CC1,85*,0,1,-413,122*,4
Cc1oc2c(c1C(=O)c1ccccc1)C(=O)C(=O)c1ccccc1-2,18*,1,-2,-90,21*,5
CC(C)(C)NC(=O)CN(Cc1cccs1)C(=O)c1csnn1,-1,-3,-14,4,x,x
O=C(CCN=C1NS(=O)(=O)c2ccccc21)OCC(=O)c1ccccc1Cl,-4,0,0,20,x,x
N#Cc1nc(NCC(F)F)nc(Nc2cc(F)cc(F)c2)n1,21*,12,-37,-119,7,0
CCOC(=O)C1(Cc2cccc(F)c2)CCN(Cc2cnc(C)s2)CC1,22*,2,-4,-113,24*,1
Cc1ccc(C)c(NC(=S)NC(NC(=O)Cc2cccc3ccccc23)C(Cl)(Cl)Cl)c1 (stereo not drawn),27*,3,9,-156,4,4
Cc1ccsc1CN(C)Cc1nc(C2CC2)no1,1,-1,2,-8,x,x
Cc1ccc(-c2nn(-c3cccc(F)c3)cc2CN(Cc2nccn2C)C(C)C)o1,0,-4,11,1,x,x
COc1ccc(/C=N/n2c(-c3ccco3)nc3ccccc3c2=O)cc1,41*,1,-23,-240,-5,-4
CCCCNC(=O)C1CCC(CNS(=O)(=O)c2ccc(C)cc2)CC1 (stereo not drawn),-1,2,10,8,x,x
COc1ccc(OC)c(/C=C/c2nc3ccccc3[nH]c2=O)c1,21*,7,-17,-115,7,8
COc1ccc(C(C(=O)NC2CCCC2)N(C(=O)c2ccoc2C)c2ccc(C)c(C)c2)cc1 (stereo not drawn),-1,-2,6,6,x,x
COc1ccc(-c2ccccc2)cc1NC(=O)c1cccs1,-3,-1,3,15,x,x
COCCCNC(=O)/C=C/c1cccc(Cl)c1,0,0,3,0,x,x
CCOc1ccc2nc(NC3=NC(C)(C)C=C(C)N3)nc(C)c2c1,158*,0,0,i,1,-1
CCOC(=O)c1nnn(CC(=O)N2N=C(c3ccccc3)CC2c2ccccc2)c1C(=O)OCC (stereo not drawn),0,-1,-7,0,x,x
CC(C)c1ccc(Nc2ncccc2C(=O)O)cc1,1,3,-3,-3,x,x
O=c1[nH]cc(C(F)(F)F)cc1NS(=O)(=O)c1ccc([N+](=O)[O-])cc1,1,-4,-3,-7,x,x
Cc1ccccc1NP1(=O)OCCCN1Cc1ccccc1Cl (stereo not drawn),30*,-1,4,-147,1,4
